For orientation: residual activity means the signal under treatment as a percentage of the control signal.

Consider one compound from ChEMBL document CHEMBL2218924, “A broad activity screen in support of a chemogenomic map for kinase signalling research and drug discovery” (Biochem J, 2013).

Molecules are shown by their SMILES.

In assay [1] the target is T1, Ephrin type-B receptor 1 (Homo sapiens) (UniProt P54762).
T1 sequence (whole entry): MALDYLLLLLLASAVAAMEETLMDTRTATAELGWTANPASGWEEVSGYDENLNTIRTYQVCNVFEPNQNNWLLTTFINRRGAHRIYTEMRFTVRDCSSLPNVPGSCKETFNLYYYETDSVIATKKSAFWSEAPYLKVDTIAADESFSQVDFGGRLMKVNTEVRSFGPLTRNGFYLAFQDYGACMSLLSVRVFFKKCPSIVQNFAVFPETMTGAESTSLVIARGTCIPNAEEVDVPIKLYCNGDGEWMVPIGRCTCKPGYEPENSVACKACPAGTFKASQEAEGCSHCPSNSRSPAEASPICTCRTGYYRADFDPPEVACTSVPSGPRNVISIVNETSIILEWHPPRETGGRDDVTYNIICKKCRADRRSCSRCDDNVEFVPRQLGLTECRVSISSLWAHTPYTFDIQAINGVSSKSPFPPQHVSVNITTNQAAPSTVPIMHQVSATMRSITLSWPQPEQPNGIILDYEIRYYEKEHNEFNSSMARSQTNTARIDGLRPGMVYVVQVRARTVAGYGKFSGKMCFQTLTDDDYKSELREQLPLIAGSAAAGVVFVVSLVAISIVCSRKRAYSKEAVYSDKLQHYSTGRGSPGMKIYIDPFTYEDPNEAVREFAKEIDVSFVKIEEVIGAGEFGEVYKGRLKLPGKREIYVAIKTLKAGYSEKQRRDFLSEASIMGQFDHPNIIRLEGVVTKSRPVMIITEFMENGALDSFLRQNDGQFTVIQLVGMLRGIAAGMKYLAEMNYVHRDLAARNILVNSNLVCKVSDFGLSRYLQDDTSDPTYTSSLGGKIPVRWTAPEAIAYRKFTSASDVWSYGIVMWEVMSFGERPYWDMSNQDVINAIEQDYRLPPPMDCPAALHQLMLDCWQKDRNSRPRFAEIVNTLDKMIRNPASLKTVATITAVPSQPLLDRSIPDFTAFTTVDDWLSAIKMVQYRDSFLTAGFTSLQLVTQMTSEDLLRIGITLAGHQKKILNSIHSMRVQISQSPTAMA
The settings on record: at 10 µM.

The target of assay [2] is T2, Ephrin type-B receptor 2 (Homo sapiens) (UniProt P29323).
T2 sequence (whole entry): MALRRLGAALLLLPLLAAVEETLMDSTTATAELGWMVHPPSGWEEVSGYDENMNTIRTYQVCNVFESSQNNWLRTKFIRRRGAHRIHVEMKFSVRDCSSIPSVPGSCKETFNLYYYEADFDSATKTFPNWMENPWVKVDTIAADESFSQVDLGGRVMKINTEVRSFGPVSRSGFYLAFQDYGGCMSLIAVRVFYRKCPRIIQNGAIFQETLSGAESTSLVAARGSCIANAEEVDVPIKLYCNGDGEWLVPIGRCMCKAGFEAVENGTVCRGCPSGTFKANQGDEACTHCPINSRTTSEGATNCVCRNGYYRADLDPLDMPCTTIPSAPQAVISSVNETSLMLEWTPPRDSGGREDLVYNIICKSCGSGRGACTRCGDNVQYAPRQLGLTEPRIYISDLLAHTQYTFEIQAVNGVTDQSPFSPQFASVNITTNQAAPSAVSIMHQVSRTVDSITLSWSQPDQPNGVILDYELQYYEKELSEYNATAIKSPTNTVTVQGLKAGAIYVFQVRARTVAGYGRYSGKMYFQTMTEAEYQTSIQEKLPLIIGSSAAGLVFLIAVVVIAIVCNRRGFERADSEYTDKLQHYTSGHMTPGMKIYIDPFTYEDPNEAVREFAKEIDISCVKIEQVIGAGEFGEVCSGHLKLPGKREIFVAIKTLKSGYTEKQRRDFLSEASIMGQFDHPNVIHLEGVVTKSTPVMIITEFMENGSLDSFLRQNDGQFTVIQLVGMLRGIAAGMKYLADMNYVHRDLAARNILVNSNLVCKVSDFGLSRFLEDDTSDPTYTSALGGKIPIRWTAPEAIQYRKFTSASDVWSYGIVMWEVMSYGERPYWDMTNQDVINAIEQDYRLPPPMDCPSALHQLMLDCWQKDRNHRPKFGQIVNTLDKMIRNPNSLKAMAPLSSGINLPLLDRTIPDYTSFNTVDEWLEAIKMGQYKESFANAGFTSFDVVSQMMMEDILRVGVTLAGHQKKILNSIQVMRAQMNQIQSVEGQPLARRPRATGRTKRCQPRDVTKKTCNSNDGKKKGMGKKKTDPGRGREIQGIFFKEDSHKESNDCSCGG
The settings on record: at 1 µM.

For assay [3], the target named is T2, Ephrin type-B receptor 2 (Homo sapiens). The settings on record: at 10 µM.
The target in assay [4] is T3, Ephrin type-B receptor 3 (Homo sapiens) (UniProt P54753).
T3 sequence (whole entry): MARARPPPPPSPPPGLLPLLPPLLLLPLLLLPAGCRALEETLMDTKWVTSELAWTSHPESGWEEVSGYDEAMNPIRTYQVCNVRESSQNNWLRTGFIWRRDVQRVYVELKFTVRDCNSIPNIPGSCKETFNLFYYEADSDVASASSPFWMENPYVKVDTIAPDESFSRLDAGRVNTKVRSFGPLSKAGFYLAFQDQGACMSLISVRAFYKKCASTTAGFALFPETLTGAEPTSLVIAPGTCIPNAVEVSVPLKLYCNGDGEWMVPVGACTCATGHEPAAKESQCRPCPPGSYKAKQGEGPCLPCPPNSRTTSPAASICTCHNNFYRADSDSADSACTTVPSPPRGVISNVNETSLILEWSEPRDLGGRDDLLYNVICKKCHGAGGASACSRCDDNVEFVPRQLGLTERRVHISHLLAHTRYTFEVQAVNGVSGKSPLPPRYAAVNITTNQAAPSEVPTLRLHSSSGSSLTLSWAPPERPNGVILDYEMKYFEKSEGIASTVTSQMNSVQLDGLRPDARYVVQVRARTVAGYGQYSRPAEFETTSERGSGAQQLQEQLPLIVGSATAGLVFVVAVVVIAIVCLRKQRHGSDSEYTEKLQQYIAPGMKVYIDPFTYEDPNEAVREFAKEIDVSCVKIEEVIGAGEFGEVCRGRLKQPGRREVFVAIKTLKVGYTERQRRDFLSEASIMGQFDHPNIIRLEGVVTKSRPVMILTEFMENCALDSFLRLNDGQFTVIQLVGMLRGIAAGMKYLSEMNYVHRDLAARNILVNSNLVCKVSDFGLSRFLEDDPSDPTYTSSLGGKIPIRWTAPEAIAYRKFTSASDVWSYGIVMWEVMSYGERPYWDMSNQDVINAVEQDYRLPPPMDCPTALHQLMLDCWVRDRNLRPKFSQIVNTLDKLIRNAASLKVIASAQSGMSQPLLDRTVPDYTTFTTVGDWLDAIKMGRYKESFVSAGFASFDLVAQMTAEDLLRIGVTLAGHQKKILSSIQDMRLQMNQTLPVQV
The settings on record: at 1 µM.

Assay [5] deals with T3, Ephrin type-B receptor 3 (Homo sapiens). The settings on record: at 10 µM.
Assay [6] addresses T4, Ephrin type-B receptor 4 (Homo sapiens) (UniProt P54760).
T4 sequence (whole entry): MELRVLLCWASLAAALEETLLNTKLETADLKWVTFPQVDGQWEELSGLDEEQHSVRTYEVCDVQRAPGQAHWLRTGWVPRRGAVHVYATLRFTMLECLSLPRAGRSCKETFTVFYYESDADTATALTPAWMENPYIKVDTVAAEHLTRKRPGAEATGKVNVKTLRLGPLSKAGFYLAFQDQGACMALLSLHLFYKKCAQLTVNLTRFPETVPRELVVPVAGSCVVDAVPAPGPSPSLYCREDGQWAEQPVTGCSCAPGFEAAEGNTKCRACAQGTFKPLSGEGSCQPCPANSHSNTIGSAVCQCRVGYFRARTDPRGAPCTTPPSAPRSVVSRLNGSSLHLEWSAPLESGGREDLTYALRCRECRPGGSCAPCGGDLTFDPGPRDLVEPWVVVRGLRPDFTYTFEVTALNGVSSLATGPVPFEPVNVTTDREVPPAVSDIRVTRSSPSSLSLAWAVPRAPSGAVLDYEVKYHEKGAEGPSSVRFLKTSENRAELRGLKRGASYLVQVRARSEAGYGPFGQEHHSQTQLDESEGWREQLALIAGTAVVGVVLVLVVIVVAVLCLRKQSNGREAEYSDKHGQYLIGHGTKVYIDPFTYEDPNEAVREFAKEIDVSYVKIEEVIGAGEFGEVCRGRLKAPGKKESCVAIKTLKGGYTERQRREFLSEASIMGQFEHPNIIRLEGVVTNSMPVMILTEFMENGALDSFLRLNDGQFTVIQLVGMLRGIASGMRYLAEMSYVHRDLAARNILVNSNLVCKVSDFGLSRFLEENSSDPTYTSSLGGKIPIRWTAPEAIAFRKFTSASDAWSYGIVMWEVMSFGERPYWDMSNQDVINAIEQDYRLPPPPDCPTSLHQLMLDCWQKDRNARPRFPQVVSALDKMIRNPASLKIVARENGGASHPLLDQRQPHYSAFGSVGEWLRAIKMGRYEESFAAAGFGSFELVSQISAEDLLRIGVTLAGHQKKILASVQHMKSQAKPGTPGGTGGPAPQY
The settings on record: at 1 µM.

The target of assay [7] is T4, Ephrin type-B receptor 4 (Homo sapiens). The settings on record: at 10 µM.
Assay [8] deals with Receptor tyrosine-protein kinase erbB-4 (Homo sapiens) (UniProt Q15303). The settings on record: at 1 µM.
Receptor tyrosine-protein kinase erbB-4 (Homo sapiens), sequence (Q15303 whole entry): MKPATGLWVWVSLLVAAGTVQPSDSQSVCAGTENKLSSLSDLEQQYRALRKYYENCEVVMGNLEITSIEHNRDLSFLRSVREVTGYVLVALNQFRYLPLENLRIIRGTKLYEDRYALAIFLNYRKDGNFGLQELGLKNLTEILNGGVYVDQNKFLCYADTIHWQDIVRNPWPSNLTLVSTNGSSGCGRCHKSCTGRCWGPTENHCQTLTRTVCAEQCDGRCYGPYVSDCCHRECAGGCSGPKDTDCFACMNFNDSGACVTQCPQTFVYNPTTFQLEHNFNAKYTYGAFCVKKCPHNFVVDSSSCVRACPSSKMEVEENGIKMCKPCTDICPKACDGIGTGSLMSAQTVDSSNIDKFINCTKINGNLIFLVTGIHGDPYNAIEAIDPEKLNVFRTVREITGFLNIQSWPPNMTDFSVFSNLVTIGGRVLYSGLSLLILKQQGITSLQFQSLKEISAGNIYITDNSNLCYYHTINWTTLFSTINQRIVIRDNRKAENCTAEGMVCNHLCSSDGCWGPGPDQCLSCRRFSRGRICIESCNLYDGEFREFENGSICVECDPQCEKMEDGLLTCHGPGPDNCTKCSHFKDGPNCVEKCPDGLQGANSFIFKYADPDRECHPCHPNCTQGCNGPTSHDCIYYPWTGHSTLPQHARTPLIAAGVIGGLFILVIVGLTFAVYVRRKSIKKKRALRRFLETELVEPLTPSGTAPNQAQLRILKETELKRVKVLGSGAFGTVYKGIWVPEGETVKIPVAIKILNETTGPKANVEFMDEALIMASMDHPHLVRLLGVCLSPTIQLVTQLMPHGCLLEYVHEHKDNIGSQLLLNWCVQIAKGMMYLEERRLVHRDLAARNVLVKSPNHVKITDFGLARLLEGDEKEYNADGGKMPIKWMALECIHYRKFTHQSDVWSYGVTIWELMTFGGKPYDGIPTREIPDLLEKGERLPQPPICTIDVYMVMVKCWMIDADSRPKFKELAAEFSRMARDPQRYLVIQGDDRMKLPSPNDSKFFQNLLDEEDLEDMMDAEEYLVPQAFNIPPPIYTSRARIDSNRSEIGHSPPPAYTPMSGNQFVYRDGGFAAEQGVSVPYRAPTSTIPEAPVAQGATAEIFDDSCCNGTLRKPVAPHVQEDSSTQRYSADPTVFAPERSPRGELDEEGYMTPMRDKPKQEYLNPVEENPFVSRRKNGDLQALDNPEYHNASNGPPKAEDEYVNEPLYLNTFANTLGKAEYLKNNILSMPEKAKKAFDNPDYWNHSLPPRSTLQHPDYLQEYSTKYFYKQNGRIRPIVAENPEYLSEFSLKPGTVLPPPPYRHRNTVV
The target is the same in assay [9]. The settings on record: at 10 µM.
Assay [10] deals with Focal adhesion kinase 1 (Homo sapiens) (UniProt Q05397). The settings on record: at 1 µM.
Focal adhesion kinase 1 (Homo sapiens), sequence (Q05397 2-1052 limits assumed): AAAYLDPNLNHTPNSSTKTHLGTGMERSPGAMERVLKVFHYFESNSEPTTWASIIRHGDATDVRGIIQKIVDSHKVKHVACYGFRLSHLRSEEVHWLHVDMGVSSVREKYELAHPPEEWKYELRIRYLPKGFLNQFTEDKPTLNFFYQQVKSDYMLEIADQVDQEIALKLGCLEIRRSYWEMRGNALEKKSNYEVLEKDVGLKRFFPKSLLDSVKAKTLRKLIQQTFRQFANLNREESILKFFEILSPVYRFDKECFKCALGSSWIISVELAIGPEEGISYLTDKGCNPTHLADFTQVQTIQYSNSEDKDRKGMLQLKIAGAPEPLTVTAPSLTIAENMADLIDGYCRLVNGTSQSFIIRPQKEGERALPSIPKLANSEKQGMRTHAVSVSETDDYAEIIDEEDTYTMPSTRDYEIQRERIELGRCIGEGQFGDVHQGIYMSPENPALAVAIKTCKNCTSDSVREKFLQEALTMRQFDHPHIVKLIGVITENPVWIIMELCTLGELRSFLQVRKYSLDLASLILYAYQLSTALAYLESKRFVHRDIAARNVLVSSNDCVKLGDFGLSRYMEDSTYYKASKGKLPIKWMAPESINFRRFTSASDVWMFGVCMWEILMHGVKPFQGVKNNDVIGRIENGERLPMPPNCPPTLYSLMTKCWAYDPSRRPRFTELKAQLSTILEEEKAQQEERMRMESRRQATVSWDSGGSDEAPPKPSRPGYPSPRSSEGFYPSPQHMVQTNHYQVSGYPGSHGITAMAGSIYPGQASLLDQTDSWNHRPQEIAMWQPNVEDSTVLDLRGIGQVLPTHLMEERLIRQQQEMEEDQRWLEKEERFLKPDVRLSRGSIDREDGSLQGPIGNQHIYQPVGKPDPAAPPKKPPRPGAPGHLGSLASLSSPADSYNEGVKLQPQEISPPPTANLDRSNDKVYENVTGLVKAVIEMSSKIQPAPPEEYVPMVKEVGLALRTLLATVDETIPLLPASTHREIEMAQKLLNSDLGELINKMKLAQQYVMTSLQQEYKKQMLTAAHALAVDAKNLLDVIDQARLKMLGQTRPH

Regarding `COc1ccc(C(=O)Nc2sc3c(c2C(N)=O)CCCC3)cc1OC`, the residual activity is 100% in assay [1]; 122% in [2]; 110% in [3]; 110% (inactive) in [4]; 122% in assay [5]; 98% in assay [6]. Further, the residual activity in assay [7] stood at 120%; in [8], 87%; in [9] it was 97%; in assay [10], 119%.
